Test results: PubChem BioAssay (Tox21)
Where “and” joins values, the source holds several entries; their conditions need not be identical. Identical values can stand only once. Inconclusive results are not listed. A call without a number means that no potency is given here. Some structures have more than one record in an assay (separate samples or runs), and their calls can disagree. Calls of active or inactive are those of the source. The call rests on the fitted dose curve; in most records, active means well fitted activation curve with a large enough effect in the repeat runs; inconclusive means weak or mixed curves; inactive means flat fitted curve, though single readings scatter.
Potency means the concentration at half of the fitted maximal effect.

Assay: A CellTox Green Cytotoxicity Assay to monitor cytotoxicity in HepG2 cells - 32 hour (AID 1224883); further: nearly all actives have a fitted effect of over 50% in size
Conditions: CellTox Green fluorescence; series mostly up to 76.8 µM; cytotoxicity increase: at the top concentration
From the text: National Center for Advancing Translational Sciences [NCATS]
NIH Chemical Genomics Center [NCGC]
U.S. Environmental Protection Agency [EPA]
National Institutes of Environmental Health Sciences [NIEHS]
National Toxicology Program [NTP]
Cell-based models are critical for drug discovery. Determining the natural cytotoxic effects resulting from test compounds is an essential research activity. A CellTox Green Cytotoxicity Assay to monitor cytotoxicity in real time of continues cell culture during 40 hours of the compound treatment was used to screen Tox21 10K library compounds in HepG2 cells. CellTox Green Cytotoxicity Assay is a nonlytic, homogeneous, biofluorescent method to measure cytotoxicity in cell culture after experimental manipulation. The assay system uses a proprietary asymmetric cyanine dye that is excluded from viable cells but preferentially stains the dead cell's DNA. […] Viable cells produce no appreciable increases in fluorescence. Therefore, the fluorescence signal produced by the binding interaction with dead cell DNA is proportional to cytotoxicity.
The mixture of HepG2 cell suspension and reagents were dispensed at 600cells/6 ul/well in 1536-well tissue culture treated black solid bottom plates using a Multidrop dispenser. After the assay plates were incubated at a 37 C/5% CO2 incubator for 5 hours, 23 nL of compounds dissolved in DMSO, positive and negative controls was transferred to the assay plate by a pintool work station. The plates were incubated at 37 C for 40 hours. The fluorescence intensity were measured at 0h, 8h, 16h, 24h, 32h and 40h time points using ViewLux plate reader during compound treatment.
For `O=C(Nc1ccc(Cl)cc1)Nc1ccc(Cl)c(Cl)c1`, the “cytotoxicity increase” value was 24.1% [at 35.3 µM] (inactive). For `OC[C@H]1O[C@@H]2O[C@H]3[C@H](O)[C@@H](O)[C@@H](O[C@H]4[C@H](O)[C@@H](O)[C@@H](O[C@H]5[C@H](O)[C@@H](O)[C@@H](O[C@H]6[C@H](O)[C@@H](O)[C@@H](O[C@H]7[C@H](O)[C@@H](O)[C@@H](O[C@H]8[C@H](O)[C@@H](O)[C@@H](O[C@H]1[C@H](O)[C@H]2O)O[C@@H]8CO)O[C@@H]7CO)O[C@@H]6CO)O[C@@H]5CO)O[C@@H]4CO)O[C@@H]3CO`, the Potency was “inactive”. With `CCCCNS(=O)(=O)c1ccccc1` the Potency was “inactive”. For `COc1ccc(C(=O)CC(=O)c2ccc(C(C)(C)C)cc2)cc1`, the Potency was “inactive and 67.4 nM (active)”. For `CC(=O)O[C@]1(C(C)=O)CC[C@H]2[C@@H]3C=C(Cl)C4=CC(=O)[C@@H]5C[C@@H]5[C@]4(C)[C@H]3CC[C@@]21C`, the Potency was “inactive”. In the case of `CC(=O)c1ccccn1`, the Potency is reported as “inactive”. For `OCCO`, the Potency was “inactive”. In the case of `CCCCC/C=C/C=C/C=O`, the Potency is reported as 54.5 µM (active) and 54.9 µM (active). For `c1cc(N(CC2CO2)CC2CO2)ccc1OCC1CO1` (stereo not given), the “cytotoxicity increase” value was -3.46% (inactive). In the case of `Cc1c(OCC(F)(F)F)ccnc1CS(=O)c1nc2ccccc2[nH]1` (stereo not given), the Potency is reported as “inactive”. In the case of `O=C(O)c1ccccc1Nc1cccc(C(F)(F)F)c1`, the Potency is reported as “inactive”. With `CC(C)OC(=O)C(C)(C)Oc1ccc(C(=O)c2ccc(Cl)cc2)cc1` the “cytotoxicity increase” value was -7.56% [at 35.3 µM] (inactive). For `Nc1ccc(Cl)cc1Cl`, the Potency was “inactive”. With `CC(C)CC(C)(O)C#CC(C)(O)CC(C)C` (stereo not given) the Potency was “inactive”. For `O=C(Nc1ccc([N+](=O)[O-])cc1Cl)c1cc(Cl)ccc1O`, the Potency was 4.9 µM (active) and 2.93 µM (active). In the case of `CC(CCC(=O)O)(c1ccc(O)cc1)c1ccc(O)cc1`, the Potency is reported as “inactive”. With `CN1C(C(=O)Nc2ccccn2)=C(O)c2ccccc2S1(=O)=O` the Potency was “inactive”. For `Cc1ncc[nH]1`, the Potency was “inactive”. For `OC(CCl)CCl`, the Potency was “inactive”. In the case of `O=C(c1ccc(OCCN2CCCCC2)cc1)c1c(-c2ccc(O)cc2)sc2cc(O)ccc12`, the Potency is reported as 49 µM (active) and 54.9 µM (active). For `COc1ccc(OC)c(C(O)CNC(=O)CN)c1` (stereo not given), the Potency was “inactive”. In the case of `C#C[C@]1(O)CC[C@H]2[C@@H]3CCc4cc(OC)ccc4[C@H]3CC[C@@]21C`, the Potency is reported as 23.9 µM (active). With `Nc1ncnc2nc[nH]c12` the “cytotoxicity increase” value was 5.14% [at 35.3 µM] (inactive). For `O=[N+]([O-])c1ccc2c(c1)Cc1ccccc1-2`, the Potency was “inactive”. In the case of `C[C@]12CC[C@H]3[C@@H](CCC4=CC(=O)CC[C@@]43C)[C@@H]1CC[C@@H]2C(=O)CO`, the “cytotoxicity increase” value is reported as -9.83% [at 35.3 µM] (inactive). With `Cc1cccc(C(=O)O)c1` the Potency was “inactive”. With `CCCc1c(OCCCCc2nn[nH]n2)ccc(C(C)=O)c1O` the Potency was “inactive”. In the case of `Cc1ccc2c(n1)Oc1ccc(C(C)C(=O)OCC(=O)N(C)C)cc1C2` (stereo not given), the “cytotoxicity increase” value is reported as -9.25% [at 35.3 µM] (inactive). With `COC(=O)C1=C(C)NC(C)=C(C(=O)OCCN(C)Cc2ccccc2)C1c1cccc([N+](=O)[O-])c1` (stereo not given) the Potency was 48.7 µM (active) and inactive. For `c1ccc(Nc2ccccc2)cc1`, the Potency was 38.9 µM (active) and inactive. With `CC(C(=O)O)c1cccc(C(=O)c2ccccc2)c1` (stereo not given) the Potency was “inactive”. In the case of `CCCCCCCCCCCO`, the Potency is reported as “inactive”. With `CC1=CCC(C(C)(C)O)CC1` (stereo not given) the Potency was “inactive and 21.9 µM (active)”. For `O=c1oc(=O)c2cc3c(=O)oc(=O)c3cc12`, the Potency was “inactive”. In the case of `c1ccc2sc(SSN3CCOCC3)nc2c1`, the Potency is reported as 54.8 µM (active) and 54.9 µM (active). For `CCC(C)c1ccccc1O` (stereo not given), the Potency was 48.6 µM (active). For `Brc1cc(Oc2cc(Br)c(Br)c(Br)c2Br)c(Br)c(Br)c1Br`, the Potency was “inactive”. For `NNc1ccc(C(=O)O)cc1`, the Potency was “inactive”. With `O=C=Nc1ccc(Cc2ccc(N=C=O)cc2)cc1` the Potency was “inactive”. For `O=C(c1ccccc1)c1ccc(O)cc1O`, the Potency was “inactive and 43.6 µM (active)”.
